Assay results reported in the supplement of paper PMC9694430.

Columns and labels:
Test in all cases: thermal shift delta Tm vs DMSO control; higher = stronger stabilization (binding)
Settings in all cases: 12.5 µM; protein concentration 2 µM
LOC_OS01G01410-cb001 = system: LOC_OS01G01410-cb001
In short: (§1)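 Rice kinase domain constructs were expressed in E. coli, purified, and tested by differential scanning fluorimetry with compound added in DMSO. Each well of a 96-well plate held 19.5 μl of 2 μM kinase in 100 mM potassium phosphate pH 7.5, 150 mM NaCl, 10% glycerol and 5 × SYPRO Orange, and fluorescence was read from 25°C to 95°C at 0.05°C/s. The melting temperature shift is the mean of triplicates, taken against protein with DMSO alone after Boltzmann fitting.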

LOC_OS01G02750-cb003 = system: LOC_OS01G02750-cb003
In short: as §1

LOC_OS01G10900-cb004 = system: LOC_OS01G10900-cb004
In short: as §1

LOC_OS01G13800-cb001 = system: LOC_OS01G13800-cb001
In short: as §1

LOC_OS01G14860-cb001 = system: LOC_OS01G14860-cb001
In short: as §1

LOC_OS01G21960-cb002 = system: LOC_OS01G21960-cb002
In short: as §1

LOC_OS01G39600-cb002 = system: LOC_OS01G39600-cb002
In short: as §1

LOC_OS01G48390-cb002 = system: LOC_OS01G48390-cb002
In short: as §1

LOC_OS01G51400-cb002 = system: LOC_OS01G51400-cb002
In short: as §1

LOC_OS01G52050-cb004 = system: T1, LOC_OS01G52050-cb004
T1 sequence (whole entry): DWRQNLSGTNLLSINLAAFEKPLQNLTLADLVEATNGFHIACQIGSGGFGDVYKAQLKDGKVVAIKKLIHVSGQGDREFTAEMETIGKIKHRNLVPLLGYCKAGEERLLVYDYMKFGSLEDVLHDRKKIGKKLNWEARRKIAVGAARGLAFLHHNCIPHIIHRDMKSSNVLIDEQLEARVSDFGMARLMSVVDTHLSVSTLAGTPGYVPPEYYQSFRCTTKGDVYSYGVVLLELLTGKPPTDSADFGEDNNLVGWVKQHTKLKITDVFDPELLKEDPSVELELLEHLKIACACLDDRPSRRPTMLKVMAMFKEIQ
In short: as §1

LOC_OS01G57100-cb003 = system: LOC_OS01G57100-cb003
In short: as §1

LOC_OS01G60330-cb001 = system: LOC_OS01G60330-cb001
In short: as §1

LOC_OS01G60700-cb002 = system: LOC_OS01G60700-cb002
In short: as §1

LOC_OS01G63280-cb003 = system: LOC_OS01G63280-cb003
In short: as §1

LOC_OS01G67340-cb003 = system: LOC_OS01G67340-cb003
In short: as §1

LOC_OS01G70970-cb002 = system: LOC_OS01G70970-cb002
In short: as §1

LOC_OS02G07810-cb001 = system: LOC_OS02G07810-cb001
In short: as §1

LOC_OS02G08530-cb003 = system: LOC_OS02G08530-cb003
In short: as §1

LOC_OS02G14120-cb001 = system: LOC_OS02G14120-cb001
In short: as §1

LOC_OS02G17970-cb001 = system: LOC_OS02G17970-cb001
In short: as §1

| SMILES | thermal shift delta Tm (LOC_OS01G01410-cb001) | thermal shift delta Tm (LOC_OS01G02750-cb003) | thermal shift delta Tm (LOC_OS01G10900-cb004) | thermal shift delta Tm (LOC_OS01G13800-cb001) | thermal shift delta Tm (LOC_OS01G14860-cb001) | thermal shift delta Tm (LOC_OS01G21960-cb002) | thermal shift delta Tm (LOC_OS01G39600-cb002) | thermal shift delta Tm (LOC_OS01G48390-cb002) | thermal shift delta Tm (LOC_OS01G51400-cb002) | thermal shift delta Tm (LOC_OS01G52050-cb004) | thermal shift delta Tm (LOC_OS01G57100-cb003) | thermal shift delta Tm (LOC_OS01G60330-cb001) | thermal shift delta Tm (LOC_OS01G60700-cb002) | thermal shift delta Tm (LOC_OS01G63280-cb003) | thermal shift delta Tm (LOC_OS01G67340-cb003) | thermal shift delta Tm (LOC_OS01G70970-cb002) | thermal shift delta Tm (LOC_OS02G07810-cb001) | thermal shift delta Tm (LOC_OS02G08530-cb003) | thermal shift delta Tm (LOC_OS02G14120-cb001) | thermal shift delta Tm (LOC_OS02G17970-cb001) |
| --- | --- | --- | --- | --- | --- | --- | --- | --- | --- | --- | --- | --- | --- | --- | --- | --- | --- | --- | --- | --- |
| CCc1cnn2c(NCc3ccc[n+]([O-])c3)cc(N3CCCC[C@H]3CCO)nc12 | 0.61 °C | 2.64 °C | 0.06 °C | 0.02 °C | 3.51 °C | 0.49 °C | -0.18 °C | 0.7 °C | 0.2 °C | 0.32 °C | 1.62 °C | 1.64 °C | 0.78 °C | 0.34 °C | -0.24 °C | 0.27 °C | 1.17 °C | 0.89 °C | 0.57 °C | 0.96 °C |
| Cc1cc(Nc2cc(Cl)nc(Oc3ccc([N+](=O)[O-])cc3)n2)n[nH]1 [Autophinib] | 2.53 °C | 3.49 °C | 2.92 °C | -0.1 °C | 7.77 °C | 1.42 °C | 1.82 °C | 4.13 °C | 0.51 °C | 5.57 °C | 1.52 °C | 0.66 °C | -0.44 °C | 0.94 °C | 0.51 °C | 1.07 °C | -0.12 °C | 0.84 °C | 0.42 °C | 0.46 °C |
| COc1cc(Nc2ncc3c(n2)-c2ccc(Cl)cc2C(c2c(F)cccc2OC)=NC3)ccc1C(=O)O [Alisertib (MLN8237)] | 0.87 °C | 0.27 °C | -0.01 °C | -0.04 °C | 0.35 °C | -0.3 °C | 3.62 °C | -0.18 °C | -0.33 °C | 0.48 °C | 0.2 °C | 0.56 °C | 0.66 °C | 0.76 °C | 0.39 °C | 0.83 °C | 0.08 °C | 0.3 °C | 4.62 °C | 0.21 °C |
| Cc1cc(Nc2cc(N3CCN(C)CC3)nc(/C=C/c3ccccc3)n2)n[nH]1 [ENMD-2076 L-(+)-Tartaric acid] | 2.38 °C | 2.56 °C | 1.86 °C | -0.25 °C | 4.33 °C | 2.63 °C | 1.94 °C | 3.3 °C | 0.81 °C | 4.1 °C | 1.16 °C | 8.71 °C | 1.16 °C | 0.86 °C | 1.45 °C | 3.09 °C | 0.04 °C | 2.96 °C | 7.86 °C | 0.95 °C |
| CCOC(=O)c1cnc2ccc(-c3cncc(NS(=O)(=O)c4ccccc4)c3)cn12 | 1.19 °C | 2.3 °C | 1.17 °C | 0.29 °C | 0.13 °C | 1.06 °C | 0.33 °C | 0.35 °C | 0.6 °C | 0.54 °C | 2.2 °C | 0.95 °C | 1.04 °C | 0.47 °C | 0.76 °C | 0.2 °C | 1.1 °C | 1.79 °C | -0.08 °C | 0.87 °C |
| CN1CCN(c2ccc3nc(-c4c(N)c5c(F)cccc5[nH]c4=O)[nH]c3c2)CC1 [Dovitinib (TKI-258) Dilactic Acid] | 5.85 °C | 2.07 °C | 4.46 °C | -0.49 °C | 1.65 °C | 3.5 °C | 4.66 °C | 3.4 °C | 0.79 °C | 6.33 °C | 1.5 °C | 13.5 °C | 1.33 °C | 1.22 °C | 6.31 °C | 7.56 °C | 1.75 °C | 4.53 °C | 6.88 °C | 0.5 °C |
| Cc1nc(Nc2ncc(C(=O)Nc3c(C)cccc3Cl)s2)cc(N2CCN(CCO)CC2)n1 [Dasatinib] | 1.38 °C | 0.59 °C | 4.47 °C | 0.61 °C | 0.27 °C | 1.22 °C | 5.93 °C | 0.6 °C | 0.66 °C | 0.79 °C | 0.7 °C | 0.68 °C | 1.43 °C | 0.25 °C | 0.73 °C | 0.48 °C | 0.58 °C | 0.93 °C | 4.94 °C | 0 °C |
| CNC(=O)c1cc(Oc2ccc3nc(N[C@@H]4CCCC[C@H]4O)sc3c2)ccn1 | 0.03 °C | 2.05 °C | 1.18 °C | 0.41 °C | -0.2 °C | 0.67 °C | -0.55 °C | 0.91 °C | 0.42 °C | 0.41 °C | 1.55 °C | 0.59 °C | 1.46 °C | 0.76 °C | 1.16 °C | 0.25 °C | 0.97 °C | 0.76 °C | -0.02 °C | 0.53 °C |
| CCS(=O)(=O)c1cccc(-c2cc(C(=O)NC3CCN(C)CC3)c(C)c3[nH]c4ncc(C)cc4c23)c1 | 3.99 °C | 0.8 °C | 4.18 °C | -0.51 °C | 4.38 °C | 2.97 °C | 0.89 °C | 2.14 °C | 0.16 °C | 6.44 °C | 1.61 °C | 3.88 °C | 0.41 °C | -0.02 °C | 0.99 °C | 6.38 °C | 0.49 °C | 4.38 °C | 10.6 °C | 0.54 °C |
| O=C(c1ccc(F)c(F)c1Nc1ccc(I)cc1F)N1CC(O)([C@@H]2CCCCN2)C1 [Cobimetinib (GDC-0973, RG7420)] | 0.62 °C | 1.67 °C | 0.3 °C | 0.01 °C | 0.39 °C | 0.36 °C | -0.03 °C | 0.12 °C | 0.29 °C | 0.44 °C | 2.49 °C | 0.82 °C | 1.16 °C | 0.52 °C | 0.36 °C | 0.54 °C | 0.48 °C | 1.02 °C | 1.18 °C | 0.97 °C |
